Screening data deposited in PubChem BioAssay by National Center for Advancing Translational Sciences (NCATS).
Sm TGR inh = blocks Schistosoma mansoni thioredoxin glutathione reductase; AID 485364; purified TGR, DTNB reduction, TNB absorbance 405 nm; Potency, µM (series often up to 114 µM), for inactives: at the highest dose activity change, negative = inhibition, usual class: inhibitors; Q962Y6; 3% of 360,000 active; note: nearly all actives have a fitted effect of over 60% in size
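Kinetic colorimetric format: TGR-catalysed, NADPH-driven DTNB reduction monitored via TNB absorbance. Enzyme dispensed at 20 nM; compound exposure 15 min at room temperature before reaction start.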
Tb PYK inh = inhibitors of Trypanosoma brucei pyruvate kinase | TbPYK enzyme, Kinase-Glo Plus ATP luminescence, 45 min | Potency, µM (top dose mostly 76.8 µM), for inactives: at the highest dose activity, negative = inhibition, actives largely listed as inhibitors | 0.12% of 410,000 active | AID 624173; note: nearly all actives have a fitted effect of over 50% in size
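T. brucei PYK with substrate was exposed to pin-transferred compounds across a concentration series, then started with 130 uM ADP (final). After 45 min at room temperature, Kinase-Glo Plus luminescence was read, normalized and curve-fitted.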
RE007 growth inh = less growth of the S. pombe RE007 Vpr strain; AID 651644; Potency, µM (highest dose often 92.2 µM), for the others: at the highest dose activity change, negative = less growth, hits mostly inhibitors; 0.21% of 360,000 active; S. pombe RE007 Vpr strain, BacTiter-Glo ATP luminescence, 24 h; active = well fitted falling curve with a large enough effect; inconclusive = small, poorly fitted or top-dose-only effect; inactive = no such curve, though single readings can be large or run the other way; note: nearly all actives have a fitted effect of over 50% in size
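Fission yeast RE007 carrying one integrated HIV-1 vpr copy, seeded at OD 0.01 in PMG+AL medium with 23 nL pinned compound. Grown 24 h at 30 degrees; viability read by BacTiter-Glo luminescence after 5 min.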
FMDV antiviral = antivirals against foot and mouth disease virus; FMDV antiviral cell-based qHTS; Potency, µM (titrated, usually from 57.9 µM), without a hit: at the highest dose activity change, negative = inhibition, hits mostly inhibitors; 1.2% of 410,000 active; calls by dose curve; tested in HEK293T cells; note: read-out not given here; nearly all actives have a fitted effect of over 45% in size
* = called active by the depositor; [ ] = dose if it differs, or a comment. An excerpt weighted towards active compounds, which were near 3.7% of everything screened. Unless noted, calls come from the whole dose curve; as a rule, active = well fitted curve in the direction sought with a large enough effect; inconclusive = small, poorly fitted or top-dose-only effect, or another doubt; inactive = no such curve, though single readings can be large; an effect the other way counts as inactive or inconclusive. % is set by controls: 0 for no effect and ±100 for the full control effect; potency is the fitted concentration of half-maximal effect.

Screening Cc1cc(N2CCOCC2)ccc1/C=C\[N+](=O)[O-] returned Sm TGR inh 20µM*, Tb PYK inh -22%, RE007 growth inh 7.9µM* and FMDV antiviral inconclusive.
For COc1ccc(Cl)cc1N1C(=O)[C@@H]2C[C@H]1CN2Cc1nc2ccccc2nc1C the results were FMDV antiviral 4%.
COC(=O)N/N=C(C)\C=C\c1ccco1 was read as Sm TGR inh 45µM*, Tb PYK inh 3%, RE007 growth inh 5% and FMDV antiviral 43%.
For COc1ccccc1CNC(=O)COC(=O)CNS(=O)(=O)c1ccc(C)cc1 the results were Sm TGR inh 35µM*, Tb PYK inh -7%, RE007 growth inh 24% and FMDV antiviral -9%.
For CS/C(N)=C(C#N)/C(C#N)=C(\N)SC the results were FMDV antiviral -13%.
Screening COc1cc(OC)cc(-n2c(=O)c3ccccc3n(CC(=O)NCCc3ccc(OC)c(OC)c3)c2=O)c1 returned Sm TGR inh 6%, Tb PYK inh 4% and FMDV antiviral -21%.
O=C(/C=C/c1ccco1)OCc1nnc(-c2ccccc2)o1 was read as Sm TGR inh 14µM*, Tb PYK inh -3%, RE007 growth inh -12% and FMDV antiviral 17%.
For Cn1cnc([N+](=O)[O-])c1C(=O)Nc1cccc([N+](=O)[O-])c1 the results were Sm TGR inh 5%, Tb PYK inh -1%, RE007 growth inh 10% and FMDV antiviral -9%.
`Cc1ccc(-c2nnn(CC(=O)N(Cc3ccccc3F)C(C(=O)NC3CCCC3)c3ccncc3)n2)o1` (centres undefined) gave Sm TGR inh 40µM*, Tb PYK inh -24%, RE007 growth inh -4% and FMDV antiviral 5%.
Screening COc1ccc(CNC(=O)CCc2c(C)c3cc4c(C)coc4c(C)c3oc2=O)cc1OC returned Sm TGR inh -2%, Tb PYK inh 3% and FMDV antiviral -10%.
Screening COc1ccc(N2C(=O)CC(N3CCC(c4nc5ccccc5[nH]4)CC3)C2=O)cc1 (centres undefined) returned Sm TGR inh 40µM*, Tb PYK inh 2%, RE007 growth inh 40µM* and FMDV antiviral 4%.
CCn1c(-c2ccccc2F)nc2cc(NC(C)=O)cc(C(=O)NCC3CCOCC3)c21 was read as FMDV antiviral -1%.
`Cc1nc(-c2c(-c3ccc(O)cc3O)noc2C(F)(F)F)cs1` gave Sm TGR inh 0%, Tb PYK inh -5%, RE007 growth inh -11% and FMDV antiviral 35µM*.
Screening Cc1ccccc1/C=C/C(=O)c1ccc([N+](=O)[O-])o1 returned Sm TGR inh 2µM*, Tb PYK inh -8%, RE007 growth inh 8.9µM* and FMDV antiviral 22µM*.
For O=C(CC(c1ccco1)S(=O)(=O)c1ccccc1)c1ccc(F)cc1 (centres undefined) the results were Sm TGR inh 1.6µM*, Tb PYK inh -7%, RE007 growth inh -7% and FMDV antiviral 17%.
`O=C(NCCc1nc2ccccc2n1Cc1ccc(Cl)cc1Cl)c1ccco1` gave Sm TGR inh 2%, Tb PYK inh 2% and FMDV antiviral 0%.
`COc1ccccc1CCNc1ncnc2sc(C(=O)N3CCCN(C=O)CC3)c(C)c12` gave FMDV antiviral -26%.
Screening COCCNC(=O)c1ccc(CS(=O)(=O)c2ccccc2OC)o1 returned Sm TGR inh 32µM*, Tb PYK inh -1%, RE007 growth inh 11% and FMDV antiviral -1%.
O=C1C=C(O)c2c(O)cccc2C1=O was read as Sm TGR inh 50µM*.
NC(=O)c1ccccc1C[C@H](C(=O)O)N1C(=O)c2ccc(C(=O)O)cc2C1=O was read as Sm TGR inh 0%.
